# From PubChem BioAssay AID1952 (The Scripps Research Institute Molecular Screening Center, 2009)
# Out of some 2,400 compounds screened, about 1,200 (50%) were called active. The set was probably picked from earlier hits. These entries were drawn from the full list. A number with no mark means an inactive call. No stated cut-off is given here; in the data, active means inhibition above about 24%; inactive means the rest.
# Biological target: Neuropeptides B/W receptor type 1 (Homo sapiens) (UniProt P48145)
# Sequence (P48145 whole entry, looked up): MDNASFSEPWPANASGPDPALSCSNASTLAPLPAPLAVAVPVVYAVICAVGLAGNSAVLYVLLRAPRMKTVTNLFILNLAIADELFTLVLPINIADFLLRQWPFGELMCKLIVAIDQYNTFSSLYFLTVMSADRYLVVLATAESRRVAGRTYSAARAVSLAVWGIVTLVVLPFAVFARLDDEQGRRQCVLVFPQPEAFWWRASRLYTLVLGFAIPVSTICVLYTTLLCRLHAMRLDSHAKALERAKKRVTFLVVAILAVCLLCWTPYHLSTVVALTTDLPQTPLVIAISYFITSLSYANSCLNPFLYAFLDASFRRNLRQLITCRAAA
# Assay: blockers of human NPBW1 receptor – cell-based, fluorescence, single concentration, confirmation (AID 1952);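 further: stimulated with the GPR7 agonist NPW; 0% = agonist plus vehicle and 100% = vehicle alone without agonist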
# Conditions: GPR7-expressing cells, calcium fluorescence antagonist mode; at 4.4 µM; stronger effect = higher value
row,Compound,inhibition
1,CCc1ccc(NC(=O)c2ccc(Cn3cc([N+](=O)[O-])cn3)cc2)cc1,29.5% (active)
2,O=C(NCCCN1CCOCC1)c1ccc2c(c1)N(Cc1cccc(F)c1)C(=O)c1ccccc1S2,24.3% (active)
3,O=C(Nc1ccc2ccccc2c1)Nc1ccc2snnc2c1,55.7% (active)
4,CC(=O)Nc1ccc(S(=O)(=O)N(C)CC(=O)NCCC2=CCCCC2)cc1,-0.53%
5,O=C(NCCNc1ccc([N+](=O)[O-])cc1Cl)c1ccccc1F,18.8%
6,Cc1cc(OC(C)C(=O)NC2CC(C)(C)NC(C)(C)C2)c2c(C)cc(=O)oc2c1 (stereo unspecified),-2.7%
7,CS(=O)(=O)Nc1cccc(C2=NN(S(=O)(=O)c3ccccc3)C(c3cccs3)C2)c1 (stereo unspecified),22.3%
8,CCOc1ccc(C(=O)NC(=S)Nc2ccc(N3CCOCC3)c(Cl)c2)cc1[N+](=O)[O-],-6.59%
9,CCc1ccc(N(C(=O)c2csnn2)C(C(=O)NC2CCCCC2)c2ccncc2)cc1 (stereo unspecified),34.2% (active)
10,COc1ccc(N=C2SC(C(=O)Nc3ccc(F)cc3)CC(=O)N2C)cc1 (stereo unspecified),4.38%
11,CN(c1cccc(NC(=O)Nc2ccc(Cl)cc2)c1)S(C)(=O)=O,31% (active)
12,O=[N+]([O-])c1ccc(N(CCO)Cc2ccccc2)c([N+](=O)[O-])c1,23.3%
13,COc1ccc(C(=O)CSc2nnc(COc3ccccc3)n2Cc2ccco2)cc1,19%
14,Cc1cc(Cl)ccc1OCCCC(=O)Nc1cccc(-n2cnnn2)c1,27.4% (active)
15,CCN1/C(=C\c2ccc3ccccc3[n+]2CC)Sc2cc(C)ccc21,49.3% (active)
16,O=C(CCCN1CCc2[nH]c3ccc(F)cc3c2C1)c1ccc(F)cc1,18.6%
17,OC(CNCC1CCCO1)Cn1c2ccc(Br)cc2c2cc(Br)ccc21 (stereo unspecified),78.3% (active)
18,COc1ccccc1N1CCN(c2ncnc3sc(C)c(-c4ccccc4)c23)CC1,37.2% (active)
19,O=C(Nc1nc(-c2ccc3c(c2)OCO3)cs1)c1ccncc1,55.1% (active)
20,C=CCSc1nsc(NC(=O)Nc2cccc(C(C)=O)c2)n1,47.2% (active)
21,O=C(CC(=O)Nc1ccc(Cl)c(Cl)c1)N/N=C/c1ccc(O)cc1,10.9%
22,O=C(CN1C(=O)/C(=C/c2ccccc2F)Sc2ccccc21)NCc1cccnc1,-18%
23,Cc1ccccc1Nc1nnc(SCC(=O)c2cc3ccccc3o2)s1,3.71%

row,Compound,inhibition
1,C=CCC1(CC=C)CCCN1C(=O)c1cc(COc2ccc(-n3cncn3)cc2)on1,29.2% (active)
2,S=C(NCCc1ccccc1)Nc1ccccc1,1.82%
3,O=S(=O)(c1ccc(OCC(O)CN2CCN(c3ccccc3Cl)CC2)cc1)N1CCOCC1 (stereo unspecified),11.4%
4,Clc1ccc(C2CC(c3cccs3)n3ncnc3N2)cc1Cl (stereo unspecified),31.9% (active)
5,Cc1ccc(C(=O)C[n+]2cc(-c3ccccc3)n3c2CCCCC3)cc1,27.9% (active)
6,CCN(CC)Cc1c(C(=O)OC)nnn1-c1nonc1N,-1.39%
7,Cc1ccc(O)c(NC(=S)NC(=O)COc2ccc(Br)cc2)c1,88.8% (active)
8,Cc1c(CCO)c(=O)n(-c2ccccc2)n1S(=O)(=O)c1ccc(F)cc1,-9.84%
9,Cc1ccc2nc(C)c3c(c2c1)N(c1ccccc1)CC3,37.9% (active)
10,Cc1ccc(NC2=C(Cl)C(=O)OC2OC(=O)c2ccccc2C)cc1 (stereo unspecified),4.37%
11,N=c1n(CCc2ccccc2)c2ccccc2n1Cc1ccccc1F,36.4% (active)
12,Cc1cccc(NC(=O)c2cccc(C(=O)Nc3cccc(C)c3C)n2)c1C,37.8% (active)
13,N#CC1=C(SCc2ccc(C#N)cc2)N=C(N)C(c2nc(-c3ccccc3)cs2)C12CCCCC2 (stereo unspecified),44.2% (active)
14,O=C(COc1ccccc1)NCc1ccc2c(c1)OCO2,14.3%
15,Cc1cccc(-c2nc3ccc(C(=O)NCCN4CCN(C)CC4)cc3nc2-c2cccc(C)c2)c1,41.8% (active)
16,CCSc1nsc(NC(=O)Nc2cccc(C(C)=O)c2)n1,43.7% (active)
17,N=c1c2c(-c3ccccc3)c(-c3ccccc3)n(Cc3ccccc3)c2ncn1CCCO,26.6% (active)
18,COc1cccc(CNCCc2c[nH]c3ccccc23)c1OCc1ccccc1F,61.5% (active)
19,CCc1ccc(OCC2c3cc(OC)c(OC)cc3CCN2C(C)=O)cc1 (stereo unspecified),30% (active)
20,CC(C(=O)N1CCN(c2ccccc2F)CC1)c1ccc([N+](=O)[O-])cc1 (stereo unspecified),42.2% (active)
21,CCCOc1ccccc1C1CC(=O)Nc2cc3c(cc21)OCO3 (stereo unspecified),24.6% (active)
22,CCc1ccc2nc(N(CCCN(C)C)C(=O)c3ccc4c(c3)OCCO4)sc2c1,40% (active)
23,CC(C)OCCCNc1ncnc2c1[nH]c1ccc(F)cc12,39.2% (active)

row,Compound,inhibition
1,COc1cc(NC(=O)CN2C(=O)NC(C)(c3ccc(OC(F)F)cc3)C2=O)cc(OC)c1OC (stereo unspecified),23.2%
2,CCC(C)c1ccccc1NC(=O)CN(C)CC(=O)Nc1ccccc1SC (stereo unspecified),19.5%
3,Clc1ccc(-c2cc(C3CCNCC3)[nH]n2)c(Cl)c1,34.3% (active)
4,Cc1cc2c(cc1C)N(Cc1ccccc1)C1=NCCCN12,20.8%
5,CC(C)(C)CC(C)(C)NCC(O)COCCOc1ccc(Br)cc1 (stereo unspecified),47.2% (active)
6,O=[N+]([O-])/C=C/c1ccc2c(ccn2Cc2ccccc2)c1,92.4% (active)
7,CCN1CCN(c2c(Cl)cccc2NC(=O)c2ccc(Br)o2)CC1,21%
8,CN(c1ccccc1)S(=O)(=O)c1ccc(C(=O)NCCc2ccccc2)cc1,24.1% (active)
9,COc1ccc(C)cc1NC(=O)NCCCCc1ccccc1,4.53%
10,Oc1cccc(/C=N/Nc2ccc(Cl)nn2)c1O,4.11%
11,COc1cc(OC)c(-n2cc(-c3ccc(Cl)cc3)[nH]c2=O)cc1Cl,60.4% (active)
12,Cc1ccc(NC(=S)N(CCCN2CCC(C)CC2)Cc2ccco2)cc1,0.61%
13,CC1(C)CC(CNCCC(c2ccc(F)cc2)c2ccco2)CCO1 (stereo unspecified),12.5%
14,CCOc1ccc(Cn2nnc(C(=O)NCc3ccccc3)c2N)cc1,52.4% (active)
15,CCC(C(=O)Nc1ccc(C(C)C)cc1)c1ccccc1 (stereo unspecified),94.1% (active)
16,COc1ccc(C2Nc3ccccc3C(=O)N2Cc2ccccc2)cc1Cn1nnc2ccccc21 (stereo unspecified),31.7% (active)
17,COc1ccccc1CNC(=O)COc1ccc(C)nc1[N+](=O)[O-],2.95%
18,O=C(CSCc1ccc([N+](=O)[O-])cc1)NCCSCc1ccccc1,35.4% (active)
19,Cc1ccc(SCc2cc(=O)[nH]c(N3CCCCC3)n2)cc1,-9.2%
20,Fc1ccc(-c2ccc(-c3nn4c(-c5ccco5)nnc4s3)o2)cc1,8.54%
21,COc1ccc(CS(=O)/C(Cl)=C(/Cl)C(=O)Nc2ccc(OC)nc2)cc1 (stereo unspecified),63.6% (active)
22,O=C(NCCCN1CCN(c2ccc(F)cc2)CC1)Nc1ccc([N+](=O)[O-])cc1,41.9% (active)
23,Cn1c(=O)c([N+](=O)[O-])c(Oc2ccccc2)c2ccccc21,17.2%

row,Compound,inhibition
1,COCCCNC(=S)N1CCN(c2nc(-c3cccc(OC)c3)cs2)CC1,19%
2,COc1ccc(NC(=O)C2CCC(CNS(=O)(=O)c3csc(C(N)=O)c3)CC2)cc1OC (stereo unspecified),-15.3%
3,Cc1ccccc1CN1C[C@@H]2C[C@@H](c3cn(C)nc3-c3ccccc3)N3CCC[C@@]23C1=O,21.9%
4,CS(=O)(=O)N(CC(O)Cn1c2ccccc2c2ccccc21)c1cccc2ccccc12 (stereo unspecified),45% (active)
5,O=C(CSc1nnc(-c2ccco2)o1)NCC(=O)c1ccccc1,-14.8%
6,CC1CN(C(=O)CCC(=O)NCCCN2CCC(Cc3ccccc3)CC2)c2cc(Cl)ccc2O1 (stereo unspecified),49.4% (active)
7,C=CCNC(=O)COC(=O)c1ccccc1C(=O)N(C)C1CCCCC1,-3.62%
8,Cc1ccc(CNC(=O)C2CCN(S(=O)(=O)c3ccc4nc5c(c(C(=O)O)c4c3)CC(C)CC5)CC2)cc1 (stereo unspecified),16.8%
9,Cc1ccccc1NC(=S)NC(=O)Cc1ccc(Cl)cc1,70.5% (active)
10,COc1ccccc1N(C(=O)Cn1nnc2ccccc21)C(C(=O)NCc1ccco1)c1ccc(C)o1 (stereo unspecified),22.8%
11,COc1ccc(NS(=O)(=O)c2ccc(NC(=S)NC(=O)CC(C)C)cc2)cc1,35.8% (active)
12,O=C(CN1CCN(C(=S)NC2CCCC2)CC1)Nc1ccc(Oc2ccccc2)cc1,28.6% (active)
13,CN(C)CCCN(C(=O)c1ccc(S(=O)(=O)N2CCCCCC2)cc1)c1nc2ccc(Br)cc2s1,70.5% (active)
14,CC(C)(C)NCc1cc(Br)ccc1OC1CCCC1,23.2%
15,COc1ccc(OC)c(C(c2nnnn2C(C)(C)C)N2CCc3ccccc3C2)c1 (stereo unspecified),5.35%
16,Cc1ccc(NC(=O)CN2C(=O)NC(C)(c3ccc(Cl)cc3)C2=O)c(Br)c1 (stereo unspecified),18.8%
17,COc1ccc(C(CCNCc2ccccc2F)c2ccc(F)cc2)cc1 (stereo unspecified),47.2% (active)
18,CS(=O)(=O)N(Cc1ccc(Cl)cc1)c1ccc(C(=O)NCCSCc2ccco2)cc1,32.3% (active)
19,CC(NCc1ccccc1OC1CCCC1)c1ccccc1 (stereo unspecified),23.1%
20,CC(=O)N1CCCc2cc(S(=O)(=O)N3CCCC(C(=O)N4CCN(c5cccc(Cl)c5)CC4)C3)ccc21 (stereo unspecified),69.6% (active)
21,O=C(COc1ccc(S(=O)(=O)Nc2cccc(C(F)(F)F)c2)cc1)N1CCOCC1,19.6%
22,O=C(CCc1ccccc1)Nc1ccc(NC(=O)C2CC2)nc1,17.6%
